About 1,100 (1.7%) of roughly 63,000 compounds were called active. Shown is part of a subset that was picked to be rich in actives. Entries with a potency or affinity are not part of this list. A number with no mark means an inactive call.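 How the source made its calls: active means compounds whose percent cytotoxicity in the single-dose primary screen, scaled between solvent and toxic-drug controls, exceeds 50; inactive means the rest.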
assay: viability loss of HPDE-C7K cells – cell-based, fluorescence, HTS, primary screen (AID 431); details: HPDE-C7K KRASV12 cells, Alamar Blue viability, 48 h; at 10 µM; hits give high values;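 further: 0% = DMSO solvent wells and 100% = doxorubicin-treated wells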

Question: For `Nc1c(NC2CCCCC2)c2ccccc2oc1=O`, which cytotoxicity is on record?
Answer: -25.2%

Question: Which cytotoxicity does the source give for `Nc1c(C(=O)N2CCCCC2)sc(=S)n1-c1ccccc1` here?
Answer: -4.9%

Question: Which cytotoxicity does the source give for `COC(=O)c1cccc(NC(=O)CSc2nnc(COc3cccc(C)c3)n2C)c1` here?
Answer: -15.1%

Question: For `COc1cccc(C(=O)N(Cc2cc3cc(C)ccc3[nH]c2=O)CC2CCCO2)c1` (stereo unspecified), which cytotoxicity is on record?
Answer: -14.2%

Question: For `CCOC(=O)CCCSc1nc2sc(C)c(C)c2c(=O)[nH]1`, which cytotoxicity is on record?
Answer: 9.4%

Question: Which cytotoxicity does the source give for `O=C(CCC(=O)N(CC(=O)NC1CCCCC1)c1ccc2c(c1)OCO2)Nc1ccccn1` here?
Answer: -8.1%

Question: For `On1cnnc1-c1ccccc1`, which cytotoxicity is on record?
Answer: -12.7%

Question: Which cytotoxicity does the source give for `COc1ccccc1-c1cc(C(F)(F)F)nc(S(=O)(=O)CCCC(=O)Nc2cc(C)on2)n1` here?
Answer: 27.3%

Question: With `Cc1c(/C=N/n2cnnc2)c2ccccc2n1CCOc1ccccc1` as the compound, how does the cytotoxicity read?
Answer: 43.4%

Question: Which cytotoxicity does the source give for `COc1ccccc1-c1nn2c(-c3ccccc3Cl)nnc2s1` here?
Answer: -7.7%

Question: Which cytotoxicity does the source give for `COc1cc(C2C(C(=O)OC(C)C)=C(C)Nc3ncnn32)cc(OC)c1OC` (stereo unspecified) here?
Answer: 3.4%

Question: With `CC(C)Oc1ccc2c(=O)c(-c3ccccc3)coc2c1` as the compound, how does the cytotoxicity read?
Answer: 53.7% (active)

Question: With `CCOC(=O)Cc1nnc2c(Nc3ccc(Cl)cc3)nc3nonc3n12` as the compound, how does the cytotoxicity read?
Answer: 70.2% (active)

Question: For `O=C(O)CSCCC(=O)Nc1ccc(F)cc1`, which cytotoxicity is on record?
Answer: -3.7%

Question: With `COc1ccc(CCNC(=O)CSc2nnc(-c3cccc(C)c3)o2)cc1OC` as the compound, how does the cytotoxicity read?
Answer: -3.4%

Question: Which cytotoxicity does the source give for `COc1cccc(-c2nnc(NC(=O)c3ccc(S(=O)(=O)N4CCOCC4)cc3)o2)c1` here?
Answer: 1%

Question: For `CCCCc1nc(NCCNC(=O)c2ccco2)c(C#N)c2c1CSC(C)(C)C2`, which cytotoxicity is on record?
Answer: 80.9% (active)

Question: For `CCc1[nH]nc2c1C(C(C)C)C(C#N)=C(N)O2` (stereo unspecified), which cytotoxicity is on record?
Answer: -20.8%

Question: With `CCn1ncc(C2=NOC(C(=O)NCc3ccc(OC)cc3)C2)c1C` (stereo unspecified) as the compound, how does the cytotoxicity read?
Answer: 23.7%

Question: For `CCN(CC)c1ccc(NC(=O)Nc2cccc(C(C)=O)c2)cc1`, which cytotoxicity is on record?
Answer: 16.4%

Question: With `O=C(Nc1ccccc1C(=O)O)c1ncn[nH]1` as the compound, how does the cytotoxicity read?
Answer: -10%

Question: For `Cc1ccc(C(c2nnnn2Cc2cccs2)N2CCN(C(=O)c3ccco3)CC2)cc1` (stereo unspecified), which cytotoxicity is on record?
Answer: 2%

Question: Which cytotoxicity does the source give for `COC(=O)c1ccc(CSc2nc3c(cnn3-c3ccc(F)cc3)c(=O)[nH]2)o1` here?
Answer: 1.7%

Question: With `Cc1ccc(C(=O)CC(C(=O)O)n2ccc(C)n2)cc1` (stereo unspecified) as the compound, how does the cytotoxicity read?
Answer: 4.5%

Question: For `O=C(Nc1nc2ccccc2n1CCN1CCCCC1)c1ccco1`, which cytotoxicity is on record?
Answer: -5%

Question: With `O=C(c1cc(-c2cccs2)on1)N1CCN(c2ccc(F)cc2)CC1` as the compound, how does the cytotoxicity read?
Answer: 13.6%

Question: For `Cn1c(NCC(O)c2ccccc2)nc2c1c(=O)n(Cc1ccc(Cl)c(Cl)c1)c(=O)n2C` (stereo unspecified), which cytotoxicity is on record?
Answer: 64.7% (active)

Question: With `Cc1cc(C(=O)OCC(=O)NC(=O)NC(C)(C)C)c(C)o1` as the compound, how does the cytotoxicity read?
Answer: -3.4%

Question: For `COc1ccc(-c2nnnn2CCc2ccccc2)cc1`, which cytotoxicity is on record?
Answer: -2.2%

Question: For `CCOc1c(OC)cccc1C1CC(=O)Nc2cc3c(cc21)OCCO3` (stereo unspecified), which cytotoxicity is on record?
Answer: 8.9%

Question: With `Cc1ccc(SCc2cc(=O)[nH]c(N3CCN(Cc4ccc5c(c4)OCO5)CC3)n2)cc1` as the compound, how does the cytotoxicity read?
Answer: 0.2%

Question: Which cytotoxicity does the source give for `OCCN1CCN(C(c2cccs2)c2ccc3cccnc3c2O)CC1` (stereo unspecified) here?
Answer: 83.8% (active)

Question: For `C=C1[C@@H](C)C2[C@H](Cc3ccccc3)NC(=O)[C@]23OC(=O)CC[C@H](O)CCC[C@H](C)C/C=C/[C@H]3[C@@H]1O` (stereo partly specified), which cytotoxicity is on record?
Answer: 59.8% (active)

Question: With `COc1ccc(C2C3=C(Nc4ncnn42)c2ccccc2CC3)cc1OC` (stereo unspecified) as the compound, how does the cytotoxicity read?
Answer: 50.3% (active)

Question: With `CCCCOc1ccc(C(=O)N2CCC(C)CC2)cc1` as the compound, how does the cytotoxicity read?
Answer: -4.4%

Question: For `CC(=O)O[C@H]1C(=O)[C@]2(C)[C@H]([C@H](OC(=O)c3ccccc3)[C@]3(O)C[C@H](OC(=O)[C@H](O)[C@@H](NC(=O)c4ccccc4)c4ccccc4)C(C)=C1C3(C)C)[C@]1(OC(C)=O)CO[C@@H]1C[C@@H]2O`, which cytotoxicity is on record?
Answer: 67.2% (active)

Question: Which cytotoxicity does the source give for `CCOC(=O)c1c(C)n(C)c2cc(Br)c(C(=O)OC)cc12` here?
Answer: 5.9%

Question: Which cytotoxicity does the source give for `C=CCOc1ccc(/C(O)=C2\C(=O)C(=O)N(CCOC)C2c2cccnc2)cc1` (stereo unspecified) here?
Answer: -14%

Question: For `O=S(=O)(c1ccc2ccccc2c1)N1CCCCC1`, which cytotoxicity is on record?
Answer: 5.8%

Question: For `Cc1ccc(S(=O)(=O)Cn2nnnc2C(C(C)C)N2CCN(C(=O)c3ccco3)CC2)cc1` (stereo unspecified), which cytotoxicity is on record?
Answer: -8.7%

Question: With `CCc1c(C)nc(Nc2nc(C)c3cc(OC)ccc3n2)[nH]c1=O` as the compound, how does the cytotoxicity read?
Answer: 49.1%

Question: With `COc1ccc(-c2nc3c(c(SCC(=O)N4CCOCC4)n2)COC(C)(C)C3)cc1` as the compound, how does the cytotoxicity read?
Answer: 52.7% (active)

Question: For `Cc1nc2cc(C(F)(F)F)ccc2n1C1CCN(CC(=O)N2CCOCC2)CC1`, which cytotoxicity is on record?
Answer: -14.7%

Question: With `COc1cccc(-c2nc(NC(C)(C)C)c3ccccc3n2)c1O` as the compound, how does the cytotoxicity read?
Answer: 20.9%

Question: Which cytotoxicity does the source give for `Cc1cc(NCCN2CCOCC2)n2ncc(-c3ccc(Cl)cc3)c2n1` here?
Answer: 17%

Question: Which cytotoxicity does the source give for `O=S(=O)(c1ccc2nc(Cc3ccccc3)[nH]c2c1)N1CCOCC1` here?
Answer: 2.7%

Question: For `CC(=Nc1ccccc1)Nc1ccccc1`, which cytotoxicity is on record?
Answer: -3.8%

Question: With `Cc1nc(SCC(=O)CC(=O)OC(C)C)c(C#N)c(C)c1C` as the compound, how does the cytotoxicity read?
Answer: -4.4%

Question: For `Cc1cc(C)c2c(CN3CCN(C/C=C/c4ccccc4)CC3)cc(=O)oc2c1`, which cytotoxicity is on record?
Answer: 72.7% (active)

Question: With `COc1ccc(C(=O)Oc2ccc3c(c2)OCO3)cc1OC` as the compound, how does the cytotoxicity read?
Answer: -16.2%

Question: Which cytotoxicity does the source give for `Cc1ccc(OCC(=O)NCCO)cc1C` here?
Answer: 9.8%

Question: For `CC(CN1CCCCC1)OC(=O)c1cc2ccccc2o1` (stereo unspecified), which cytotoxicity is on record?
Answer: -6.7%

Question: For `COc1cccc(-c2cnc(NCc3cc(Cl)ccc3O)n2C)c1`, which cytotoxicity is on record?
Answer: -7.2%

Question: For `CCOc1ccc(NS(=O)(=O)c2ccc(NS(C)(=O)=O)cc2)cc1`, which cytotoxicity is on record?
Answer: -17%

Question: With `COc1cc2nc(CC(C)C)n(NC(=O)c3ccccc3)c(=O)c2cc1OC` as the compound, how does the cytotoxicity read?
Answer: -0.2%

Question: With `O=C(CSc1nnnn1C1CCCCC1)NCCc1ccccc1` as the compound, how does the cytotoxicity read?
Answer: 4.8%

Question: For `CCOC(=O)Cc1nnc2c(Nc3ccccc3F)nc3nonc3n12`, which cytotoxicity is on record?
Answer: 53.8% (active)

Question: With `COCCn1c(SCC(=O)Nc2ncc(C)s2)nc2sc3c(c2c1=O)CCC3` as the compound, how does the cytotoxicity read?
Answer: 14.3%

Question: With `COc1ccc2c(c1)CC(C1(O)C(=O)Nc3ccccc31)C2=O` (stereo unspecified) as the compound, how does the cytotoxicity read?
Answer: -10.5%

Question: With `CCOC(=O)c1ccc(-n2c(=O)[nH]c3ccccc3c2=O)cc1` as the compound, how does the cytotoxicity read?
Answer: 3%

Question: For `Cc1nc2nc(Cc3ccccc3)nn2c(C)c1Cl`, which cytotoxicity is on record?
Answer: 0.4%
